Test results: ChEMBL document CHEMBL3988442, “University of Dundee, Small-Polar-MMV Screening Library” (2021)
For some of these results: Entries with a potency or affinity are not part of this list.

Legend:
Set-up in all cases: scale not given: direction of the effect not stated beside the values
[1] = target: Protein translocase subunit SecA (Escherichia coli (strain K12)) (UniProt P10408); test: Assay to Identify E. coli SecA ATPase Inhibitors; type: functional; conditions: 30 µM
[2] = target: T1, Ubiquitin-activating enzyme e1, putative (Leishmania donovani (strain BPK282A1)) (UniProt E9BSI1); test: Leishmania donovani Ubiquitin Activating Enzyme (LdE1); type: functional; conditions: 30 µM
T1 sequence (whole entry): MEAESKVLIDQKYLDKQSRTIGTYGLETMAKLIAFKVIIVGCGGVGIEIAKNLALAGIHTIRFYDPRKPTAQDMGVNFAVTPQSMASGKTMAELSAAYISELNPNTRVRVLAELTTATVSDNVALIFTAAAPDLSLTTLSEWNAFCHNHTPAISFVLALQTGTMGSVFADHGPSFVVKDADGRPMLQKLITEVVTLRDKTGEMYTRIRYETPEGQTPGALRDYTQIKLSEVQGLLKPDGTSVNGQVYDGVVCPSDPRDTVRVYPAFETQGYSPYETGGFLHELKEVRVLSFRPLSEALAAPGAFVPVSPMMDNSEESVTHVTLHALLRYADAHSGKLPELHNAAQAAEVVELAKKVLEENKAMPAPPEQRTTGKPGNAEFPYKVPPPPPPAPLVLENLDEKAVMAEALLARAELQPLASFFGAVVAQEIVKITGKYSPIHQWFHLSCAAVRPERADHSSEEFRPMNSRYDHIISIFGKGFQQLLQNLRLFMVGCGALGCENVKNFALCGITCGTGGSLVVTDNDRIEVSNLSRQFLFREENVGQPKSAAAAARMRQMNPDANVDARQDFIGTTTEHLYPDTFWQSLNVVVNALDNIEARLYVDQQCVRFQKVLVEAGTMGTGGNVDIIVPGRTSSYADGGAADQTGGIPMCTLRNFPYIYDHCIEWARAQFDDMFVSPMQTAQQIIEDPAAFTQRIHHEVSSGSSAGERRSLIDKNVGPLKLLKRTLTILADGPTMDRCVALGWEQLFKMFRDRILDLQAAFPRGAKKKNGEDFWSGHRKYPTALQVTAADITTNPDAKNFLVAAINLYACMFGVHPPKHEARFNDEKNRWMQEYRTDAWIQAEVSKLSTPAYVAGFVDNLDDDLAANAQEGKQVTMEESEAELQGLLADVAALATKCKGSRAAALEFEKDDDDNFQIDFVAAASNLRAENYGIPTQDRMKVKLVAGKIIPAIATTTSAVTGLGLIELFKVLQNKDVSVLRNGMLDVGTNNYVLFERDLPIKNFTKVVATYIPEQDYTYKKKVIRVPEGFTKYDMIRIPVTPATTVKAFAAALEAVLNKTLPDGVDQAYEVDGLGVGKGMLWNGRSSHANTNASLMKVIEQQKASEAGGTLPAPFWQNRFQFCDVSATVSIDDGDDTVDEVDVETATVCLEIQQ

[3] = target: AMP-activated protein kinase, AMPK (Homo sapiens) (UniProt P54646+O43741+P54619+Q9UGJ0+Q9Y478+Q13131+Q9UGI9); test: AMP-dependent Kinase enzyme assay. An in vitro enzyme assay that detects ADP turnover that is directly proportional to AMPK activity. This uses naive AMPK that is activated during the assay with MK-8722; type: functional; conditions: 30 µM
[4] = target: Sialic acid-binding Ig-like lectin 9 (Homo sapiens) (UniProt Q9Y336); test: Hs-Siglec9 ALPHAscreen SOP 20170721; conditions: 10 µM
Trypanosoma cruzi = test: Trypanosoma cruzi phosphomannomutase and mannose-1-phosphate guanylyltransferase assay; type: functional; conditions: 10 µM
[5] = target: T2, Arginase-2, mitochondrial (Homo sapiens) (UniProt P78540); test: in vitro enzyme assay to detect the production of urea directly proportional to the activity of Arginase II; type: functional; conditions: 33.3 µM; note: in the data most compounds retested in dose-response had high values
T2 sequence (whole entry): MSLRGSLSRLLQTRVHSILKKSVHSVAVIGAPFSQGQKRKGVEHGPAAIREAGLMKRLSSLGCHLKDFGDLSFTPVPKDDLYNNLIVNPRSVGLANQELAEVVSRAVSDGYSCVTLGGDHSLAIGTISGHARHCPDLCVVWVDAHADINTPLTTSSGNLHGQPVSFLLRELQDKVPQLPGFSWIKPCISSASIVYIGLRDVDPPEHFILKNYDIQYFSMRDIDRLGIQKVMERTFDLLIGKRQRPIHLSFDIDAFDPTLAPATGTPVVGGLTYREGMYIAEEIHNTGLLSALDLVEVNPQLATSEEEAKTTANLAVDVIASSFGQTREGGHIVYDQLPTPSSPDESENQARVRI

[6] = target: T3, Proteasome subunit beta (Trypanosoma cruzi) (UniProt O96673); test: Trypanosoma cruzi proteasome chymotrypsin-like activity (TcProtChymo) assay.; note: in the data most compounds retested in dose-response had high values; type: functional; conditions: 9.37 µM
T3 sequence (whole entry): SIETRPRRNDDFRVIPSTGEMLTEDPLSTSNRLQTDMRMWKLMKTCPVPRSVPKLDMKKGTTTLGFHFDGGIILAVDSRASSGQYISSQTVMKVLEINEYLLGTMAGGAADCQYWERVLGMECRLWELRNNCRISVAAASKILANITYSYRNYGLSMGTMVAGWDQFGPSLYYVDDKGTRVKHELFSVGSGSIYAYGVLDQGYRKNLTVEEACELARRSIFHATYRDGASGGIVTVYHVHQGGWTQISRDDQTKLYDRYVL

Homo sapiens = organism: Homo sapiens; test: To identify inhibition of the IFN signalling (Jak-Stat) pathway via expression of an eGFP reporter gene under the control of an IFN-stimulated response element (ISRE) containing MxA promoter.; type: functional; conditions: 30 µM
[7] = target: T4, Tyrosyl-tRNA synthetase, putative (Trypanosoma cruzi (strain CL Brener)) (UniProt Q4DSP6); test: Trypanosoma cruzi tyrosyl tRNA synthetase (TcYRS) _High Tyrosine SOP; type: functional; conditions: 30 µM; note: in the data most compounds retested in dose-response had high values
T4 sequence (whole entry): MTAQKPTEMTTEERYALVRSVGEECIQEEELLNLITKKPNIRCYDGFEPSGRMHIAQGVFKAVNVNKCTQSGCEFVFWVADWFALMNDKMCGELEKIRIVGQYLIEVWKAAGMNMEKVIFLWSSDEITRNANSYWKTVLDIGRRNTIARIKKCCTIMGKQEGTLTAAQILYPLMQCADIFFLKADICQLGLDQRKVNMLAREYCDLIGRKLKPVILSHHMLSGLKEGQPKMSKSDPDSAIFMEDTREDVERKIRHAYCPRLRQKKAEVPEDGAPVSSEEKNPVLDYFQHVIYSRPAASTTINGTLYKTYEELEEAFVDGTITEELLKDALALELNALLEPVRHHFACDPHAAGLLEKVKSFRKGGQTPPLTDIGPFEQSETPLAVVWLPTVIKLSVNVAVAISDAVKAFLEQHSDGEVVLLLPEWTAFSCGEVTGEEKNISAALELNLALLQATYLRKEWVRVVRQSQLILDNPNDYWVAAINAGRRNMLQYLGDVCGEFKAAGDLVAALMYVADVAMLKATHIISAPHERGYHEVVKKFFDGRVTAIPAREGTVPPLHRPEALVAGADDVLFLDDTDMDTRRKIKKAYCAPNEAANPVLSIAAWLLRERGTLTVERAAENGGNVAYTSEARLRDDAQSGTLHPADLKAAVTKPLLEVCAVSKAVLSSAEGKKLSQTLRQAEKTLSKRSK

[8] = target: T4, Tyrosyl-tRNA synthetase, putative (Trypanosoma cruzi (strain CL Brener)); test: Trypanosoma cruzi tyrosyl tRNA synthetase (TcYRS) SOP; type: functional; conditions: 30 µM
[9] = target: Chromo domain-containing protein 1 (Saccharomyces cerevisiae (strain ATCC 204508 / S288c) (Baker's yeast)) (UniProt P32657); test: ScCHD-1 Enzyme Inhibition Assay; type: functional; conditions: 30 µM; note: in the data most compounds retested in dose-response had high values
Chain of Chromo domain-containing protein 1 (Saccharomyces cerevisiae (strain ATCC 204508 / S288c) (Baker's yeast)) (P32657 whole entry, the tested form may be a part): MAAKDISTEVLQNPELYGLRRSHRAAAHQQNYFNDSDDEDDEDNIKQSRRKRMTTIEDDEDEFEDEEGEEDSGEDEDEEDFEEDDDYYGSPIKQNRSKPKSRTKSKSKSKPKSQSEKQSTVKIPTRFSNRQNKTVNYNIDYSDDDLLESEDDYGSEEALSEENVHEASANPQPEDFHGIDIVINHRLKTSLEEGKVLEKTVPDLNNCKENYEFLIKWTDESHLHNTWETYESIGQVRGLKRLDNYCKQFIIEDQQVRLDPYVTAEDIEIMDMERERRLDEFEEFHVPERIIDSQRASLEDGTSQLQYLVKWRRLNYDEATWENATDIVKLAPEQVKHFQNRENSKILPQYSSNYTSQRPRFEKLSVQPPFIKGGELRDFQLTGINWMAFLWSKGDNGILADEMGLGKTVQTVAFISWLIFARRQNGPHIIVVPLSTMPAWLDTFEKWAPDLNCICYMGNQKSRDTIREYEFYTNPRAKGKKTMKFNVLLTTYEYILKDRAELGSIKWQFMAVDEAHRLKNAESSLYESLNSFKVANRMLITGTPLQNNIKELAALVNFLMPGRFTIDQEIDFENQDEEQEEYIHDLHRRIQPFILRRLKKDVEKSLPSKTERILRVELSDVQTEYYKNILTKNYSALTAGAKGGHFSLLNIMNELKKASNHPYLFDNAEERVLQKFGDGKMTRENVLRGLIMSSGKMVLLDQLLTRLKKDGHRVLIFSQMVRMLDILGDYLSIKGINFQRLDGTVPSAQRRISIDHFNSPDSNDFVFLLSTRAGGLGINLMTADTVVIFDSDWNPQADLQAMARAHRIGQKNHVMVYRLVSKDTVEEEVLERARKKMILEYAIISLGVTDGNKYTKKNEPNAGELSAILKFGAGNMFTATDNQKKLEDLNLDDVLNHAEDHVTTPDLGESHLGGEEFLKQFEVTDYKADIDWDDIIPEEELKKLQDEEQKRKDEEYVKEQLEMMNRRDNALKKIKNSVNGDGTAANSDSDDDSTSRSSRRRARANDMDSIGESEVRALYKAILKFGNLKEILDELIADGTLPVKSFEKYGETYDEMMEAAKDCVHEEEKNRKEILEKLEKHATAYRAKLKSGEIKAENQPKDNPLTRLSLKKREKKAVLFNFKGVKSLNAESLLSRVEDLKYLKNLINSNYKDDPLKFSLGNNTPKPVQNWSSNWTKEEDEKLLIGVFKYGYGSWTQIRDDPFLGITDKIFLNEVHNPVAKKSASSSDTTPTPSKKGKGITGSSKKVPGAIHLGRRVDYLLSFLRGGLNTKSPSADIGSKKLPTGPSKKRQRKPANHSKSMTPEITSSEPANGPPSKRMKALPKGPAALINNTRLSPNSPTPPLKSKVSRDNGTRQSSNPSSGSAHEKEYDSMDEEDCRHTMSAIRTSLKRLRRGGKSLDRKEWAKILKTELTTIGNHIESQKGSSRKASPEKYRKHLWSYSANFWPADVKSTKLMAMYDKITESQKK

Chain of Protein translocase subunit SecA (Escherichia coli (strain K12)) (P10408 whole entry): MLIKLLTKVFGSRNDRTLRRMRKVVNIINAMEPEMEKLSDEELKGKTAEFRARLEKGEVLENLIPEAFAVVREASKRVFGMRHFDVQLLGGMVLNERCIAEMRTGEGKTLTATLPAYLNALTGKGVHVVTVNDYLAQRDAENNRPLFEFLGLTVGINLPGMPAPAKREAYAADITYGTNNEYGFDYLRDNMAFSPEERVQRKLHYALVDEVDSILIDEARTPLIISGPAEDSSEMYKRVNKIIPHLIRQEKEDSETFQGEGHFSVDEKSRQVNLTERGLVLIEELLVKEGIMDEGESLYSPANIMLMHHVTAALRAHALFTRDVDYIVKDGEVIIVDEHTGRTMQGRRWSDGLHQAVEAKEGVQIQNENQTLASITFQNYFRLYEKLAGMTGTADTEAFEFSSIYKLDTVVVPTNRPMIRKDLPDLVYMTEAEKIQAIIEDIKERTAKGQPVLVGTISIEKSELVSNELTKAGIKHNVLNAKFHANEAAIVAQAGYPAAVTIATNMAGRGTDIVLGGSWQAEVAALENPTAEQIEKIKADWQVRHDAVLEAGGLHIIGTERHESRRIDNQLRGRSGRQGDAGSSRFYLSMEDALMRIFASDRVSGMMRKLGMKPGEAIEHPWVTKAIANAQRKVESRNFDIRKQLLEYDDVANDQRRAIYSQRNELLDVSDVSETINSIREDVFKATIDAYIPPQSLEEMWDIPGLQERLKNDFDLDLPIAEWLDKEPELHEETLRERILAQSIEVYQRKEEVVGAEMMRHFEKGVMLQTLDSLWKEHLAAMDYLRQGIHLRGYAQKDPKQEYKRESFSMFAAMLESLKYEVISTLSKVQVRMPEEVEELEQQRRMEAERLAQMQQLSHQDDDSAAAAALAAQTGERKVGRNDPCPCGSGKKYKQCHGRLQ
Chain of Sialic acid-binding Ig-like lectin 9 (Homo sapiens) (Q9Y336 whole entry): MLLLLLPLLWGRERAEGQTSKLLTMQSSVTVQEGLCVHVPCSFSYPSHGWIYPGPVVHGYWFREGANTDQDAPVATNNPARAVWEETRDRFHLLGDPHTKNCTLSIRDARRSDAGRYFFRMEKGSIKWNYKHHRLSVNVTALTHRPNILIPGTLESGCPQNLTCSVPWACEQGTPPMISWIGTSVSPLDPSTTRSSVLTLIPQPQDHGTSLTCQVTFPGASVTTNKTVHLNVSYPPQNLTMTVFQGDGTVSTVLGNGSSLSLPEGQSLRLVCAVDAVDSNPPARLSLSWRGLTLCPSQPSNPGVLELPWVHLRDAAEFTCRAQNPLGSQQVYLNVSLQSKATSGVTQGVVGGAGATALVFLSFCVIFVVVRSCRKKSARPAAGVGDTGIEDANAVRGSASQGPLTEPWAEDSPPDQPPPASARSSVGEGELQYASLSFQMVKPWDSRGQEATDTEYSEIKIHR

| Structure (SMILES) | Percent Effect [1] | Percent Effect [2] | Percent Effect [3] | Percent Effect [4] | Percent Effect (Trypanosoma cruzi) | Percent Effect [5] | Percent Effect [6] | Percent Effect (Homo sapiens) | Percent Effect [7] | Percent Effect [8] | Percent Effect [9] |
| --- | --- | --- | --- | --- | --- | --- | --- | --- | --- | --- | --- |
| Cc1cnn(CC2CCCN2CCc2nc3ccccc3c(=O)[nH]2)c1 (stereo not drawn) | -3.81% | 10.1% | -7.83% | 11.2% | 6.89% | 4.56% | -1.06% | 15.8% | 3.45% | 16.5% | -5.27% |
| CN1CCN(C(=O)c2nc3c(o2)CN(C(=O)c2cccnc2)C3)CC1 | -2.08% | 0% | -4.16% | 2.81% | -1.28% | -5.52% | 14% | 2.22% | 1.07% | 8.64% | 1.76% |
| Cc1nn(C)c(C)c1C(C)NC(=O)Nc1cccnc1N1CCCC1 (stereo not drawn) | -1.26% | 2.7% | -19.3% | 6.12% | -3.3% | 0% | 0.18% | 15% | -0.493% | 3.7% | -0.951% |
| CC1c2ncc(CN3CCN(C)CC3)n2CCN1CC1CC1 (stereo not drawn) | -1.8% | 18.7% | -6.67% | 5.11% | 5.99% | -54.7% | 6.33% | -3.72% | 6.25% | 17.5% | -8.05% |
| CC(c1ccc(Cl)cc1)N1CCN(CCS(C)(=O)=O)CC1 (stereo not drawn) | -3.62% | 5.41% | 0.609% | 6.25% | -0.579% | 3.81% | 14% | 10.3% | 3.7% | 14.6% | -5.14% |
| CCc1noc(CNc2cc(F)ccc2OCC2CCCO2)n1 (stereo not drawn) | -0.224% | -2.7% | -4.16% | 1.82% | -4.83% | -0.476% | 11.9% | 2.67% | -0.529% | 0% | -1.43% |
| Cc1ccoc1C(=O)NC1CCN(Cc2cccc3c2OCCO3)CC1 | -5.22% | 16.5% | -78.8% | 6.72% | 3.38% | -5.38% | 13.9% | 8.82% | 13.5% | 25.3% | -24.5% |
| CC(C)Cc1noc(CN(C)C(=O)C2COc3ccccc3C2)n1 (stereo not drawn) | -3.93% | 5.2% | -1.17% | 6.48% | -0.0983% | -27.6% | 14.3% | -9.36% | -1.07% | 13.6% | 0.431% |
